37 compounds from the supplement of paper PMC9950053 can be followed below.

Structures can show the parent of a compound that is named as a salt.

In this experiment the test system is Danio rerio larvae (5 dpf). In words: excitability (activity period 17 minus period 16, 1-s interval sound) minus DMSO control (percentage points); higher = more acoustic excitability than DMSO larvae. The conditions noted are these: 10 µM; exposure time: 3 h pre-incubation + 3 h imaging. The procedure: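 Wild-type 5 dpf zebrafish larvae (n=48 per drug, 96-well plates, 28.5 °C) were exposed to Tocris FDA-approved library compounds at 10 µM (0.1% DMSO) for 3 h before and 3 h during imaging. Images were taken every 6 s during visual and acoustic stimuli, and larvae were tracked with Z-LaP Tracker. Each measure is the treated-group mean minus the DMSO control mean (n=844), in percentage points. This mapping covers compounds with 5-character plate codes.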
Turning to `COc1cc2nccc(Oc3ccc(NC(=O)C4(C(=O)Nc5ccc(F)cc5)CC4)cc3)c2cc1OC`, the excitability stood at 16.9.
As for `O=C1CCc2ccc(OCCCCN3CCN(c4cccc(Cl)c4Cl)CC3)cc2N1` [Aripiprazole], the figure is 16.5; as for `CCCc1nn(C)c2c(=O)[nH]c(-c3cc(S(=O)(=O)N4CCN(C)CC4)ccc3OCC)nc12` [Sildenafil citrate], 4.28; as for `C#CCN[C@@H]1CCc2ccccc21` [Rasagiline mesylate], -0.121.
For the compound `CN(C)CCc1c[nH]c2ccc(C[C@H]3COC(=O)N3)cc12` [Zolmitriptan], the excitability is 4.24.
As for `O=c1n(CCCN2CCN(c3cccc(Cl)c3)CC2)nc2ccccn12` [Trazodone hydrochloride], the figure is 20.3.
Regarding `NC(=O)OCC(COC(N)=O)c1ccccc1` [Felbamate], the excitability was -3.94.
`CN[C@H]1CC[C@@H](c2ccc(Cl)c(Cl)c2)c2ccccc21` [Sertraline hydrochloride]: the excitability was found to be 10.4.
In the case of `CNCc1ccc(-c2[nH]c3cc(F)cc4c3c2CCNC4=O)cc1` [Rucaparib camsylate], the excitability amounted to 13.1.
In the case of `CC(=O)Oc1cc2c(s1)CCN(C(C(=O)C1CC1)c1ccccc1F)C2` (configuration not stated) [Prasugrel], the excitability was 5.89.
Turning to `COc1cc(N)c(Cl)cc1C(=O)NC1CCN(CCCOc2ccc(F)cc2)CC1OC` (configuration not stated) [Cisapride], the excitability amounted to 18.5.
`COc1ccccc1Oc1c(NS(=O)(=O)c2ccc(C(C)(C)C)cc2)nc(-c2ncccn2)nc1OCCO` [Bosentan]: the excitability is -2.37.
As for `CNS(=O)(=O)Cc1ccc2[nH]cc(CCN(C)C)c2c1` [Sumatriptan succinate], the figure is -4.97; as for `O=C(O)C[C@H](O)C[C@H](O)/C=C/c1c(C2CC2)nc2ccccc2c1-c1ccc(F)cc1` [Pitavastatin calcium], -1.16; as for `CNC(=O)c1cc(Oc2ccc(NC(=O)Nc3ccc(Cl)c(C(F)(F)F)c3)cc2)ccn1` [Sorafenib], 13.1.
For the compound `C[C@H]1O[C@H](O[C@H]2[C@H](O)[C@@H](O)[C@@H](O[C@H]3[C@H](O)[C@@H](O)C(O)O[C@@H]3CO)O[C@@H]2CO)[C@H](O)[C@@H](O)[C@@H]1N[C@H]1C=C(CO)[C@@H](O)[C@H](O)[C@H]1O` (some centres not stated) [Acarbose], the excitability is -4.36.
On to `OCCN1C[C@H](O)[C@@H](O)[C@H](O)[C@H]1CO` [Miglitol], for which the excitability came out at 4.04.
As for `N#Cc1ccc2[nH]cc(CCCCN3CCN(c4ccc5oc(C(N)=O)cc5c4)CC3)c2c1` [Vilazodone hydrochloride], the figure is 17.
With `CCc1nc(N)nc(N)c1-c1ccc(Cl)cc1` [Pyrimethamine], the excitability is 6.57.
As for `CC(C)OC(=O)C(C)(C)Oc1ccc(C(=O)c2ccc(Cl)cc2)cc1` [Fenofibrate], the figure is 4.72; as for `C[C@@H]1C[C@H]2[C@@H]3CCC4=CC(=O)C=C[C@]4(C)[C@@]3(F)[C@@H](O)C[C@]2(C)[C@@]1(O)C(=O)CO` [Dexamethasone], -4.14.
Turning to `CC[C@H]1OC(=O)[C@H](C)[C@@H](O[C@H]2C[C@@](C)(OC)[C@@H](O)[C@H](C)O2)[C@H](C)[C@@H](O[C@@H]2O[C@H](C)C[C@H](N(C)C)[C@H]2O)[C@](C)(O)C[C@@H](C)CN(C)[C@H](C)[C@@H](O)[C@]1(C)O` [Azithromycin], the excitability was 15.8.
As for `N#C[C@@H]1C[C@@H]2C[C@@H]2N1C(=O)[C@@H](N)C12CC3CC(CC(O)(C3)C1)C2` [Saxagliptin hydrochloride], the figure is 2.14; as for `COc1ccccc1OCC(O)CN1CCN(CC(=O)Nc2c(C)cccc2C)CC1` (configuration not stated) [Ranolazine dihydrochloride], 4.28.
As to `CC(=O)Nc1ccc(O)cc1` [Acetaminophen], the excitability was -1.73.
Take `COCCc1ccc(OCC(O)CNC(C)C)cc1` (configuration not stated) [Metoprolol tartrate]: the excitability is -6.24.
With `CCCCCCCN(CC)CCCC(O)c1ccc(NS(C)(=O)=O)cc1` (configuration not stated) [Ibutilide hemifumarate] the figure was 13.3; with `CCCC1O[C@@H]2C[C@H]3[C@@H]4CCC5=CC(=O)C=C[C@]5(C)[C@H]4[C@@H](O)C[C@]3(C)[C@]2(C(=O)CO)O1` (some centres not stated) [Budesonide], 1.14.
With `Clc1ccc2nsnc2c1NC1=NCCN1` [Tizanidine hydrochloride] the figure was 6.39; with `CC(C)COCC(CN(Cc1ccccc1)c1ccccc1)N1CCCC1` (configuration not stated) [Bepridil hydrochloride], 14.7; with `OC(c1cc(C(F)(F)F)nc2c(C(F)(F)F)cccc12)C1CCCCN1` (configuration not stated) [Mefloquine hydrochloride], 13.3.
As for `COc1cc([C@@H]2c3cc4c(cc3[C@@H](O[C@@H]3O[C@@H]5CO[C@@H](C)O[C@H]5[C@H](O)[C@H]3O)[C@H]3COC(=O)[C@H]23)OCO4)cc(OC)c1O` [Etoposide], the figure is 9.95.
As to `NS(=O)(=O)c1cc2c(cc1Cl)NC(C1CC3C=CC1C3)NS2(=O)=O` (configuration not stated) [Cyclothiazide], the excitability was found to be 0.365.
With `CC(C)(C(=O)O)c1ccc(C(O)CCCN2CCC(C(O)(c3ccccc3)c3ccccc3)CC2)cc1` (configuration not stated) [Fexofenadine hydrochloride] the figure was -5.03; with `CN(C)C(=N)NC(=N)N` [Metformin hydrochloride], 6.55; with `OCc1cc(C(O)CNCCCCCCOCCCCc2ccccc2)ccc1O` (configuration not stated) [Salmeterol xinafoate], 13.1.
As for `Cc1cc2c(s1)Nc1ccccc1N=C2N1CCN(C)CC1` [Olanzapine], the figure is 2.72.
